Test results published in PubChem BioAssay (EPA / NIEHS).
Results filed as inconclusive are left out. The source made the active and inactive calls. Rule for the calls: active = hit-call score of the fitted dose curve at least 0.9, where 1 is the maximum; inconclusive = response in the unintended direction; inactive = score below 0.9.

Legend:
[1] = molecular target: rat Neurokinin-1 Receptor (NK1), Tacr1 (gene 24807) (UniProt P14600); test: NVS_GPCR_rNK1: NovaScreen (NVS) G Protein-Coupled Receptor Assay for rat Neurokinin-1 Receptor (NK1) (AID 2283309)
Sequence of rat Neurokinin-1 Receptor (NK1), Tacr1 (gene 24807) (P14600 whole entry, looked up): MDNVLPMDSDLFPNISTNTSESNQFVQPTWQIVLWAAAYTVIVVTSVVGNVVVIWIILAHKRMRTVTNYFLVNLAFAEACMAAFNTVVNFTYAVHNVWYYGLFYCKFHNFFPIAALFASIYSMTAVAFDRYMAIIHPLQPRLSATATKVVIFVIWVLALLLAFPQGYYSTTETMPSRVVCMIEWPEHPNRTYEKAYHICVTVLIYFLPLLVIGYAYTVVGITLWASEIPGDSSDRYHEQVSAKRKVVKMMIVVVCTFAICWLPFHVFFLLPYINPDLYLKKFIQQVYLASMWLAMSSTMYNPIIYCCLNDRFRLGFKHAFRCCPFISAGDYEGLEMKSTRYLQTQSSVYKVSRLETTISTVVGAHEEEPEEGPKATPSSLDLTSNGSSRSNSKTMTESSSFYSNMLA
Procedure, shortened: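 Competitive radioligand binding to NK1 in rat submaxillary membranes, 1 h incubation, filtration and scintillation read-out. Compounds first screened at 25 uM in duplicate, then concentration-response for actives; signal loss relative to DMSO.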

[2] = molecular target: Adra2b (gene 24174) (UniProt P19328); test: NVS_GPCR_rmAdra2B: NovaScreen (NVS) G Protein-Coupled Receptor Assay for hybird cells Adrenergic, Alpha 2B Receptor (Adra2B) (AID 2283306)
Sequence of Adra2b (gene 24174) (P19328 whole entry, looked up): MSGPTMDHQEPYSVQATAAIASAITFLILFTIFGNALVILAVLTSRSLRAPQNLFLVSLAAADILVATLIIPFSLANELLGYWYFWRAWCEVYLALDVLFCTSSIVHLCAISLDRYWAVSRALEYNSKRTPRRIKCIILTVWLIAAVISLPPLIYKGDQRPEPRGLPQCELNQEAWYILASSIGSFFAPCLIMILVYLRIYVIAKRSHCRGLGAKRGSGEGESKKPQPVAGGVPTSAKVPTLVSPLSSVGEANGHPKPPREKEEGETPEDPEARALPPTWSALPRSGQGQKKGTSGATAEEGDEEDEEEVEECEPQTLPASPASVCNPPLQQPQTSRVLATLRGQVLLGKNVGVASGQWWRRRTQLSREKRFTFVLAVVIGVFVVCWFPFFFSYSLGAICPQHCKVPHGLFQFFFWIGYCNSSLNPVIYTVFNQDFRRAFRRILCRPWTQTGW
Procedure, shortened: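 Compounds screened first at 25 uM in duplicate, with actives followed up in concentration-response; specific radioligand displacement from hybrid neuroglioma/blastoma cell membrane preparations measured by filter scintillation counting after 1 h, normalized to DMSO.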

[3] = molecular target: rat Neurokinin-3 Receptor (NK3), Tacr3 (gene 24808) (UniProt P16177); test: NVS_GPCR_rNK3: NovaScreen (NVS) G Protein-Coupled Receptor Assay for rat Neurokinin-3 Receptor (NK3) (AID 2283310)
Sequence of rat Neurokinin-3 Receptor (NK3), Tacr3 (gene 24808) (P16177 whole entry, looked up): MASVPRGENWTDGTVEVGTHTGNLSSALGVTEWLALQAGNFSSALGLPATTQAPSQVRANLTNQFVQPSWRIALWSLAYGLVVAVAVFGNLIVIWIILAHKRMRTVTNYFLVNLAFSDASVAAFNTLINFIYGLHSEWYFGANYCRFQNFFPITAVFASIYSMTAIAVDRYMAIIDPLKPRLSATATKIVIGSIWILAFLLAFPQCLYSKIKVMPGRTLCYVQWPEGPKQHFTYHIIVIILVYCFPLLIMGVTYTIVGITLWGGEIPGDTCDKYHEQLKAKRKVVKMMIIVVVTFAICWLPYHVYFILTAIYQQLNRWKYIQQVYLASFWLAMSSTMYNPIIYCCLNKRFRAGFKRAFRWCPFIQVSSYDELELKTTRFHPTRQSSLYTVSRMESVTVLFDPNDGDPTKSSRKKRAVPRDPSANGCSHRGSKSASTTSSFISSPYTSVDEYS
Procedure, shortened: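 Filter-based radioligand displacement on rat cortex membrane preparations, read by scintillation 2 h post-dose. Chemicals first tested in duplicate at 25 uM; actives followed up in concentration series with a 50 uM maximum.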

[4] = molecular target: rat Opioid Receptor, Non-selective Sodium (Na+) Binding, Oprm1 (gene 25601) (UniProt P33535); test: NVS_GPCR_rOpiate_NonSelectiveNa: NovaScreen (NVS) G Protein-Coupled Receptor Assay for rat Opioid Receptor, Non-selective Sodium (Na+) Binding (AID 2283311)
Sequence of rat Opioid Receptor, Non-selective Sodium (Na+) Binding, Oprm1 (gene 25601) (P33535 whole entry, looked up): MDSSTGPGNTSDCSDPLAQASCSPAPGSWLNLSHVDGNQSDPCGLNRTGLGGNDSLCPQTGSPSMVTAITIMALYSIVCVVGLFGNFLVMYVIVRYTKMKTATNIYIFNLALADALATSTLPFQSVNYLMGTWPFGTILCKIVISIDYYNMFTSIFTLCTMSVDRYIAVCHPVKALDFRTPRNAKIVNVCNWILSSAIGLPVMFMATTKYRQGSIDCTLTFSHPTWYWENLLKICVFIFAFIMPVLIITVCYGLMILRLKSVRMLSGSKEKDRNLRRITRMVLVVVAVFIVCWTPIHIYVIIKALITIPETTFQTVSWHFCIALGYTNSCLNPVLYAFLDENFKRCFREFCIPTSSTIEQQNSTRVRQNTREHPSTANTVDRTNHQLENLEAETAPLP
Procedure, shortened: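 Filtration radioligand binding on rat forebrain membrane preparations, read 1.5 h after dosing. Single-concentration 25 µM primary screen in duplicate, followed by singleton concentration series to 50 µM max for actives; DMSO baseline.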

[5] = molecular target: rat Opioid Receptor, Non-selective Binding, Oprm1 (gene 25601) (UniProt P33535); test: NVS_GPCR_rOpiate_NonSelective: NovaScreen (NVS) G Protein-Coupled Receptor Assay for rat Opioid Receptor, Non-selective Binding (AID 2283318)
Sequence of rat Opioid Receptor, Non-selective Binding, Oprm1 (gene 25601) (P33535 whole entry, looked up): as above
Procedure, shortened: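 Filter-based radioligand displacement using rat forebrain membrane preparations, measured 1.5 h post-dosing. Single-concentration duplicate screen at 25 uM, follow-up in concentration series; activity taken as signal loss relative to DMSO.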

[6] = system: NCBI gene 24521; test: NVS_IC_rKATPCh: NovaScreen (NVS) Ion Channel Assay for rat Potassium Channel, ATP-Sensitive (KATPCh) (AID 2283319)
Procedure, shortened: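 Primary duplicate screen at 25 uM, then singleton concentration series to 50 uM maximum, in a rat cortex membrane radioligand displacement assay. Binding measured by filtration and scintillation 2 h post-dose; DMSO baseline.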

[7] = NVS_IC_rCaDHPRCh_L: NovaScreen (NVS) Ion Channel Assay for rat Calcium Channel, Type L, Dihydropyridine Site (CaDHPRCh_L) (AID 2283320)
Procedure, shortened: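 Rat cortex membrane preparation; dihydropyridine-site radioligand displacement read 1 h post-dose by filtration and scintillation. Primary single-point screen 25 uM in duplicate, then concentration series to 50 uM maximum; DMSO as negative control.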

[8] = molecular target: Sodium channel protein type 1 subunit alpha (Rattus norvegicus) (UniProt P04774); test: NVS_IC_rNaCh_site2: NovaScreen (NVS) Ion Channel Assay for rat Sodium Channel, Site 2 (NaCh) (AID 2283322);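 note: hit means loss of radioligand binding signal relative to DMSO so AC50 marks displacement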
Procedure, shortened: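 Initial duplicate single-point testing at 25 uM, followed by concentration-response runs for actives. Binding of radioligand to rat forebrain membranes quantified after 1 h via filter-based radiodetection.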

[9] = molecular target: rat Glutamate, AMPA Site (AMPA), Gria1 (gene 50592) (UniProt P19490); test: NVS_LGIC_rAMPA: NovaScreen (NVS) Ligand-Gated Ion Channel Assay for rat Glutamate, AMPA Site (AMPA) (AID 2283324)
Sequence of rat Glutamate, AMPA Site (AMPA), Gria1 (gene 50592) (P19490 whole entry, looked up): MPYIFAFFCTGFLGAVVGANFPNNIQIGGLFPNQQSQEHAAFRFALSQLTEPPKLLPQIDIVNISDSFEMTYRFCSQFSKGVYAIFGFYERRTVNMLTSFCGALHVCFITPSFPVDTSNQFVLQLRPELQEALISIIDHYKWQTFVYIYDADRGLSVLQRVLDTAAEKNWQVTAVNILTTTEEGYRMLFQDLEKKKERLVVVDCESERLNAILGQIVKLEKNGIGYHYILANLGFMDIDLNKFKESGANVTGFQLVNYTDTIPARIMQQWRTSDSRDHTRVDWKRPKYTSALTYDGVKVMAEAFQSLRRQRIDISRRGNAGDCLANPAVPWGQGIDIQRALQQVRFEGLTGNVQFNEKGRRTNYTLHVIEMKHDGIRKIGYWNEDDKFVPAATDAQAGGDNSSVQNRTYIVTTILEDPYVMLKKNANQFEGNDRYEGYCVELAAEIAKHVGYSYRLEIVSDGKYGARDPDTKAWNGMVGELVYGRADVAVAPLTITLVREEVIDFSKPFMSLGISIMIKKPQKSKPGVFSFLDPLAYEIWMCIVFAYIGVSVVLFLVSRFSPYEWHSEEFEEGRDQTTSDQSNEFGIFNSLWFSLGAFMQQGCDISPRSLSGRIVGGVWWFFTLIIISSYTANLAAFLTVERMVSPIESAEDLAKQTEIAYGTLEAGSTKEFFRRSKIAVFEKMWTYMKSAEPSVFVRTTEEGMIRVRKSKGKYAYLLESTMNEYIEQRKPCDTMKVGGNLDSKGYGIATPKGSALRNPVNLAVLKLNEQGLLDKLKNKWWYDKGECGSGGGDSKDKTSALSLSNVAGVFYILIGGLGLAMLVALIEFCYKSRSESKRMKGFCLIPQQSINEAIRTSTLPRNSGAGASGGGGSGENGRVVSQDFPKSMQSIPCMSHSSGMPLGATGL
Procedure, shortened: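 Screening at 25 uM in duplicate preceded concentration series reaching 50 uM for qualifying compounds. Radioligand displacement on rat forebrain membranes, 1 h, filter-based scintillation readout; reduced binding relative to DMSO.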

[10] = molecular target: rat Glutamate Metabotropic Receptor 5 (MGluR5), Grm5 (gene 24418) (UniProt P31424); test: NVS_GPCR_rmMGluR5: NovaScreen (NVS) G Protein-Coupled Receptor Assay for rat Glutamate Metabotropic Receptor 5 (MGluR5) (AID 2283307)
Sequence of rat Glutamate Metabotropic Receptor 5 (MGluR5), Grm5 (gene 24418) (P31424 whole entry, looked up): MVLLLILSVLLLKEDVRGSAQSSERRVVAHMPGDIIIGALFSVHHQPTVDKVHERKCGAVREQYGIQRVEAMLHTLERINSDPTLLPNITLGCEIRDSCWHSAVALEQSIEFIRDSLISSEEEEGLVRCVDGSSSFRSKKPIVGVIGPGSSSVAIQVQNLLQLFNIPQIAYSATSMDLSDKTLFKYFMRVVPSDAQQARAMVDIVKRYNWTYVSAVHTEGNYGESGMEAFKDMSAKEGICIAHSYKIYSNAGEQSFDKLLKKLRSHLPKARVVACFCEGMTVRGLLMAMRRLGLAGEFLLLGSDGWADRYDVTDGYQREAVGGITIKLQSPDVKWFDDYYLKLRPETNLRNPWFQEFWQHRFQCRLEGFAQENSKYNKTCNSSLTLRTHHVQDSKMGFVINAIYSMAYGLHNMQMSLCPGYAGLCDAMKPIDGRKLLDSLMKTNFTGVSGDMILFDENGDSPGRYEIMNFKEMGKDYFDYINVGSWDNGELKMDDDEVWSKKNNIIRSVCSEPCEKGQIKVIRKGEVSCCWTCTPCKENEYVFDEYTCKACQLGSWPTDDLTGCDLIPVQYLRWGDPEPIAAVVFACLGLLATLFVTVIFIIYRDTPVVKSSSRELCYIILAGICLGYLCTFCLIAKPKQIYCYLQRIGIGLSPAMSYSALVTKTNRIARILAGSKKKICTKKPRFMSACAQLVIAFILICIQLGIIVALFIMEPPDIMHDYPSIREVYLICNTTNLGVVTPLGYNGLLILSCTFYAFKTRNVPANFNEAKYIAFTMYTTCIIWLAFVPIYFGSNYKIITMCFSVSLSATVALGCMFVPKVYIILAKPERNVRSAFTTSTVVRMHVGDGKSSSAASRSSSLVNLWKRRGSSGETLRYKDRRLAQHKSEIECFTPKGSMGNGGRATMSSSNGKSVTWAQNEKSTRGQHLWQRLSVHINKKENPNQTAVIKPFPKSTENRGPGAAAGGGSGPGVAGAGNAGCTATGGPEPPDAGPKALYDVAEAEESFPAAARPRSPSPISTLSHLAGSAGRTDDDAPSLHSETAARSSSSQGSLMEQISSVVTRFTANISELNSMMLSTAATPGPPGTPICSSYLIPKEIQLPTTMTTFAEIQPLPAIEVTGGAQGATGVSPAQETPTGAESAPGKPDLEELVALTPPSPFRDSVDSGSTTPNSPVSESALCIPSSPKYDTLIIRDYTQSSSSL
Procedure, shortened: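 Compounds first screened in duplicate at 25 uM, then in concentration series up to 50 uM if over threshold. Radioligand displacement on rat whole-brain membranes, filtration and scintillation counting after 1.5 h; binding loss relative to DMSO.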

[11] = molecular target: rat Somatostatin Receptor (SST), Sstr1 (gene 25033) (UniProt P28646); test: NVS_GPCR_rSST: NovaScreen (NVS) G Protein-Coupled Receptor Assay for rat Somatostatin Receptor (SST) (AID 2283314)
Sequence of rat Somatostatin Receptor (SST), Sstr1 (gene 25033) (P28646 whole entry, looked up): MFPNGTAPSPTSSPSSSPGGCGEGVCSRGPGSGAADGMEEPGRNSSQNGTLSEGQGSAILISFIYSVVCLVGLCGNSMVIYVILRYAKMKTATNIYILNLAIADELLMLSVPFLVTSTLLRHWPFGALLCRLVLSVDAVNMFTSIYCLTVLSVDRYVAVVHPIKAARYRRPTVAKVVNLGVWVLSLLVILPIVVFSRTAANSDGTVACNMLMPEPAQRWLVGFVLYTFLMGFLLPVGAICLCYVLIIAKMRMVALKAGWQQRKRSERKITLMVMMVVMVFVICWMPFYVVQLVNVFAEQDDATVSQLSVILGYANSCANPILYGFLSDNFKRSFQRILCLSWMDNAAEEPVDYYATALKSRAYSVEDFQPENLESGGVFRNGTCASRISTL
Procedure, shortened: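 Single-concentration duplicate screen (25 uM), then concentration-response up to 50 uM for chemicals passing a threshold such as 30% inhibition. Membranes came from rat forebrain. Binding was measured 1 h post-dose by filter radiodetection and scintillation, relative to DMSO.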

[12] = molecular target: rat Vasopressin 1 Receptor (V1), Avpr1a (gene 25107) (UniProt P30560); test: NVS_GPCR_rV1: NovaScreen (NVS) G Protein-Coupled Receptor Assay for rat Vasopressin 1 Receptor (V1) (AID 2283316)
Procedure, shortened: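 Concentration-response up to 50 uM for chemicals passing a threshold such as 30% inhibition in an initial duplicate 25 uM screen. Displacement of radioligand from rat liver membranes measured after 1.5 h by filtration and scintillation.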

[13] = molecular target: rat Gamma-Aminobutyric Acid Type A Receptor, Non-Selective (GABAR-NonSelective), Gabra1 (gene 29705) (UniProt P62813); test: NVS_LGIC_rGABAR_NonSelective: NovaScreen (NVS) Ligand-Gated Ion Channel Assay for rat Gamma-Aminobutyric Acid Type A Receptor, Non-Selective (GABAR-NonSelective) (AID 2283326)
Procedure, shortened: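 Compounds were first screened in duplicate at 25 uM, with actives run as singleton concentration series (max 50 uM). Binding of a radioligand to rat whole-brain GABA-A preparation was measured by filtration and scintillation counting after 1 h, DMSO baseline.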

[14] = molecular target: Voltage-dependent N-type calcium channel subunit alpha-1B (Rattus norvegicus) (UniProt Q02294); test: NVS_IC_rCaChN: NovaScreen (NVS) Ion Channel Assay for rat Calcium Channel, Type N (CaChN) (AID 2283317)
[15] = molecular target: human Neonicotinoid receptor (NNR), CHRNA2 (gene 1135) (UniProt Q15822); test: NVS_LGIC_hNNR_NBungSens: NovaScreen (NVS) Ligand-Gated Ion Channel Assay for human Neonicotinoid receptor (NNR) (AID 2283313)
Sequence of human Neonicotinoid receptor (NNR), CHRNA2 (gene 1135) (Q15822 whole entry, looked up): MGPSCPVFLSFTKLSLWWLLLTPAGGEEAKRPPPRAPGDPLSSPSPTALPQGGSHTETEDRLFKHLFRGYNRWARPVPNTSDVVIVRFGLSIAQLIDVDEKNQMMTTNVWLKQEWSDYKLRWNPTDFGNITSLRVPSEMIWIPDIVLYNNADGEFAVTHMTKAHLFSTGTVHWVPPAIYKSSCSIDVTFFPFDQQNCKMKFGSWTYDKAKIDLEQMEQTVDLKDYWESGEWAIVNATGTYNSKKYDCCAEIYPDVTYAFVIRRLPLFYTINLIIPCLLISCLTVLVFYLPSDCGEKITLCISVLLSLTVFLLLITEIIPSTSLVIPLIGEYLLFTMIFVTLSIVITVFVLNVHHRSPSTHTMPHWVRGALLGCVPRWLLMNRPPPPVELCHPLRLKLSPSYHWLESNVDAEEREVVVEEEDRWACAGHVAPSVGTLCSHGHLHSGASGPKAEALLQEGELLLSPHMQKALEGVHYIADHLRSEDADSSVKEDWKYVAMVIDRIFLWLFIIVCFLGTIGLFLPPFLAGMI
Procedure, shortened: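 Compounds first screened in duplicate at 25 uM, then actives re-tested in single-replicate dose series up to 50 uM. Binding measured as displacement of specific radioligand from neuroblastoma membrane receptors after 2 h, scintillation read on filters.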

[16] = molecular target: bovine Gamma-Aminobutyric Acid Type A Receptor BDZ, alpha 1 site (GABARa1), GABRA1 (gene 780973) (UniProt P08219); test: NVS_LGIC_bGABARa1: NovaScreen (NVS) Ligand-Gated Ion Channel Assay for bovine Gamma-Aminobutyric Acid Type A Receptor BDZ, alpha 1 site (GABARa1) (AID 2283321)
Procedure, shortened: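 Bovine cortex membrane preparation, benzodiazepine site on GABA-A alpha1; specific radioligand displacement read after 0.75 h by filtration and scintillation. Screen at 25 uM, then singleton titrations up to 50 uM; DMSO baseline.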

[17] = molecular target: human Serotonin, 5-Hydroxytryptamine Receptor 3 (5HT3), HTR3A (gene 3359) (UniProt P46098); test: NVS_LGIC_h5HT3: NovaScreen (NVS) Ligand-Gated Ion Channel Assay for human Serotonin, 5-Hydroxytryptamine Receptor 3 (5HT3) (AID 2283325)
Procedure, shortened: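 Initially tested at 25 uM in duplicate, then up to 50 uM in concentration-response for actives, compounds competed with a radioligand for HEK293-derived human 5-HT3 receptor. Bound counts were measured by filtration and scintillation at 1 h; loss of signal versus DMSO.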

Compound: CC(C)(C)OOC(=O)c1ccccc1
- outcome [1]: inactive

Compound: [Cl-].[Cl-].[Hg+2]
- AC50 [2]: 6.72 µM (active)
- AC50 [1]: 14.2 µM (active)
- AC50 [3]: 12.9 µM (active)
- AC50 [4]: 16.7 µM (active)
- AC50 [5]: 13.6 µM (active)
- AC50 [6]: 27.6 µM (active)
- AC50 [7]: 16.8 µM (active)

Compound: N#CC(Br)Br
- outcome [3]: inactive

Compound: CCCCCCCCn1sccc1=O
- AC50 [2]: 26 µM (active)
- outcome [3]: inactive
- AC50 [4]: 32.5 µM (active)
- AC50 [7]: 18 µM (active)
- AC50 [8]: 31.5 µM (active)
- outcome [9]: inactive

Compound: CCN(CC)CCO
- outcome [10]: inactive

Compound: CCCCCCCCOC(=O)c1ccc(C(=O)OCCCCCCCC)c(C(=O)OCCCCCCCC)c1
- AC50 [11]: 0.326 µM (active)

Compound: C1=Cc2cccc3cccc1c23
- AC50 [12]: 1.11 µM (active)

Compound: O=[N+]([O-])C(Br)(CO)CO
- AC50 [4]: 11 µM (active)
- AC50 [5]: 16 µM (active)

Compound: O=C(N[C@H](c1ccccc1)[C@@H]1CN2CCC1CC2)c1c(Cl)ccc(C(F)(F)F)c1Cl
- AC50 [1]: 37.5 µM (active)
- AC50 [3]: 28.9 µM (active)
- AC50 [4]: 37.5 µM (active)
- AC50 [5]: 9.3 µM (active)
- AC50 [8]: 0.113 µM (active)
- AC50 [13]: 0.238 µM (active)

Compound: CCC[CH2][Sn]([Cl])([CH2]CCC)[CH2]CCC
- outcome [2]: inactive
- AC50 [10]: 25 µM (active)
- AC50 [3]: 1.43 µM (active)
- AC50 [4]: 8.92 µM (active)
- outcome [11]: inactive
- outcome [14]: inactive
- AC50 [5]: 3.98 µM (active)
- AC50 [7]: 11.6 µM (active)
- AC50 [8]: 17.7 µM (active)
- outcome [9]: inactive

Compound: CC(C)(C)C(O)(CCc1ccc(Cl)cc1)Cn1cncn1 (configuration not stated)
- outcome [2]: inactive
- AC50 [1]: 12.9 µM (active)
- AC50 [8]: 25 µM (active)

Compound: CS(=O)(=O)NC(=O)c1cc(Oc2ccc(C(F)(F)F)cc2Cl)ccc1[N+](=O)[O-]
- AC50 [11]: 1.38 µM (active)
- outcome [14]: inactive

Compound: O=C(Oc1ccc(Br)cc1)N1CCN2CCC1CC2
- outcome [2]: inactive
- AC50 [15]: 8.47 µM (active)
- outcome [6]: inactive
- outcome [16]: inactive
- AC50 [8]: 8.18 µM (active)
- AC50 [17]: 12.5 µM (active)
